# Screening results: PubChem BioAssay, National Center for Advancing Translational Sciences (NCATS)
# ALDH1A1 block: qHTS Assay for Inhibitors of Aldehyde Dehydrogenase 1 (ALDH1A1). Aldehyde dehydrogenase 1A1 (Homo sapiens), P00352. Purified ALDH1A1, NADH fluorescence, propionaldehyde substrate. Potency, µM (doses to about 75.3 µM), for inactives: at the top dose activity, negative = inhibition, actives largely listed as inhibitors. actives 7.3% (n = 220,000); active means well fitted inhibition curve with a large enough effect, not every such curve was filed as active; inconclusive means small, poorly fitted or top-dose-only effect, or another doubt; inactive means no such curve, though single readings can be large or run the other way;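 further: potency means the concentration at half of the fitted maximal effect; plate controls were no enzyme wells and a reference inhibitor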
# Target sequence (P00352 whole entry, looked up): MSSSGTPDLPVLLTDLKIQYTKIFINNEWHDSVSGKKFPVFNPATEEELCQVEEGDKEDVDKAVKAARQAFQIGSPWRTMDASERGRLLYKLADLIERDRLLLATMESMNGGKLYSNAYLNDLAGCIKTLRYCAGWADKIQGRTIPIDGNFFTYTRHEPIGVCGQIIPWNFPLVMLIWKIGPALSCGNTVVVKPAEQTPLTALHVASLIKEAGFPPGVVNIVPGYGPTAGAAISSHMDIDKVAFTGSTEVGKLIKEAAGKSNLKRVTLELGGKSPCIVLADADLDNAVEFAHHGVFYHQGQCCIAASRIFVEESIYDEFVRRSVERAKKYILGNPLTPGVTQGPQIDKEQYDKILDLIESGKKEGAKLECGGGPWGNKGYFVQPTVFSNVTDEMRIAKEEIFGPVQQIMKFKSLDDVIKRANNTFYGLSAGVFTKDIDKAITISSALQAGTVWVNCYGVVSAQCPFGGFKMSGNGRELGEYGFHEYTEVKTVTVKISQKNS
# IMPase inh: qHTS Assay for Identifying the Cell-Membrane Permeable IMPase Inhibitors. inhibition (IP1 accumulation), % at 46.1 µM. CHO-M1 cells, IP1 accumulation, HTRF TR-FRET ratio. AID 901, 2007. 120,000 tested, under 10 active; active means well fitted curve in the direction sought with a large enough effect in the signal ratio, not every such curve was filed as active; inconclusive means small, poorly fitted or top-dose-only effect, or a change in a side signal; inactive means no such curve, though single readings can be large or run the other way; the % refers to the signal ratio;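 further: cells stimulated with carbachol in lithium chloride buffer; plate controls were DMSO basal wells for no effect and reference inhibitor wells for full effect; higher means more IMPase inhibition seen as more IP1 and lower FRET ratio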
#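 Carbachol-driven Gq signalling in CHO-M1 cells (2000/well) generates IP1. Compounds that block IMPase raise IP1 and so reduce the FRET signal from Eu-anti-IP1 and d2-IP1 after a 10 min room-temperature lysis.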
# IMPase Li cell: qHTS Assay for Identifying the Cell-Membrane Permeable IMPase Inhibitors: Potentiation with Lithium; CHO-M1 cells, IP1 TR-FRET (IP-One), carbachol + lithium; Potency, µM (doses to about 59.4 µM), inactives show at the highest dose activity, negative = IMPase inhibition, usual class: inhibitors; actives 0.35% (n = 210,000); AID 1457, 2008;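 further: IP1 builds up when IMPase is blocked and the TR-FRET signal falls; potency means the concentration at half of the fitted maximal effect; plate controls were basal vehicle for no effect and high inhibitor control for full effect; nearly all actives have a fitted effect of over 50% in size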
#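 IP1 accumulation measured by competitive TR-FRET in lysed CHO-M1 cells after 30 min compound exposure at 37C, with a small lithium addition to potentiate weak responses. Hill-equation AC50 from ratio and donor-channel data.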
# HttQ103 aggreg: qHTS Multiplex Assay to Identify Dual Action Probes in a Cell Model of Huntington: Aggregate Formation (GFP); Potency, µM (titrated, usually from 46.1 µM), inactives show top-dose activity change, negative = inhibition, actives largely listed as inhibitors; actives 1.1% (n = 220,000); PC12 HttQ103-GFP aggregates, Acumen cytometry, 40 h; further: potency means the concentration at half of the fitted maximal effect; on the % scale 0 is the no-effect control and ±100 the full control effect; nearly all actives have a fitted effect of over 60% in size
#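 Quantitative HTS on tebufenozide-induced (100 nM) PC12 cells stably expressing polyQ103 Huntingtin exon 1–GFP. Reduction of bright GFP aggregates, detected by laser scanning cytometry after lysis, identified actives across the titration.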
# HTT ATP protect: qHTS Multiplex Assay to Identify Dual Action Probes in a Cell Model of Huntington: Cytoprotection (ATP) | PC12 HTT-Q103 induced, cytoprotection, ATP luminescence, 40 h | Potency, µM (titrated, usually from 56.4 µM), inactives show cytoprotection (ATP increase), most hits filed as activators | AID 1471, 2008 | actives 0.14% (n = 230,000); further: potency means the concentration at half of the fitted maximal effect; % of control where 0% means no effect; nearly all actives have a fitted effect of over 45% in size
#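 Readout: ATPlite luminescence (ATP level). Model: stable PC12, inducible Htt exon1 Q103-GFP. Inducer: tebufenozide, 100 nM final. Compounds: dose series. No G418 in medium.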
# HPGD block: qHTS Assay for Inhibitors of HPGD (15-Hydroxyprostaglandin Dehydrogenase). 15-hydroxyprostaglandin dehydrogenase [NAD(+)] (Homo sapiens), P15428. purified HPGD, NADH fluorescence kinetic, PGE2 substrate. Potency, µM, inactives show at the top dose activity change, negative = inhibition, usual class: inhibitors. actives 4.3% (n = 150,000). AID 894, 2007; active means well fitted inhibition curve with a large enough effect, not every such curve was filed as active; inconclusive means small, poorly fitted or top-dose-only effect, or another doubt; inactive means no such curve, though single readings can be large or run the other way; further: potency means the concentration at half of the fitted maximal effect; on the % scale 0 is the no-effect control and ±100 the full control effect
# Target sequence (P15428 whole entry, looked up): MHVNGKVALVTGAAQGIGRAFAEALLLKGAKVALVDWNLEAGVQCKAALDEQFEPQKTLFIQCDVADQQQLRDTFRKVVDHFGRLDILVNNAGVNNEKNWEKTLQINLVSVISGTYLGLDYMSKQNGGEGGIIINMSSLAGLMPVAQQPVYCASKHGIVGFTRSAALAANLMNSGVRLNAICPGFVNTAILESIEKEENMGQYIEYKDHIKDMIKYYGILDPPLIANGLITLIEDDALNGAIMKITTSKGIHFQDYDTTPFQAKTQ
#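 20 nM HPGD preincubated 15 min at room temperature with compound in 50 mM Tris-HCl pH 8, 0.01% Tween 20. Started with 1 mM NAD+ and 30 uM prostaglandin E2; NADH fluorescence (360/450 nm) read 5 times over 30-s intervals, last minus first.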
# * marks the source's active call; other numbers are inactive results; ? = inconclusive; / = no result shown; [ ] = dose if it differs, or a comment. The list is not random: actives were taken first. Their share in the collection is about 9.4%. Unless noted, the call rests on the fitted dose curve; in most records, active means well fitted curve in the direction sought with a large enough effect; inconclusive means small, poorly fitted or top-dose-only effect, or another doubt; inactive means no such curve, though single readings can be large; an effect the other way counts as inactive or inconclusive.
SMILES,ALDH1A1 block,IMPase inh,IMPase Li cell,HttQ103 aggreg,HTT ATP protect,HPGD block
Cc1ccc(/C=c2/sc3n(c2=O)CCCN=3)o1,3.5µM*,9,7%,14%,7%[10 µM],-27%
O=C1CC(Sc2cccs2)C(=O)N1c1ccccc1 (stereo not drawn),13µM*,/,/,-6%[9.22 µM],4%[10 µM],/
CC(=O)C1=C(C)N(Cc2ccco2)C(=O)N[C@@H]1c1ccccc1,4%,/,15%,/,-9%,-6%
CS(=O)(=O)Nc1ccc(C2=NN(C(=O)c3ccco3)C(c3cccc(F)c3)C2)cc1 (stereo not drawn),14µM*,/,-10%,-21%,-25%,/
COc1ccc(-c2nc3ccccc3s2)cc1NC(=O)c1cc2ccccc2o1,/,-2,/,/,/,/
COCCn1c(=O)c(C)nc2cnc(N3CCNCC3)nc21,?,/,-3%,/,13%,?
CCOC(=O)C1CCCCN1Cc1cccc(OC)c1OC (stereo not drawn),?,-7,18%[38.3 µM],2%,6%[10 µM],6%
COc1ccc(-n2c(SCC(=O)NCCC(C)C)nc3ccsc3c2=O)cc1,20µM*,?,-10%[38.3 µM],28%,17%,?
O=C(CCc1ccc(S(=O)(=O)NC2CCCCC2)cc1)NCc1ccccn1,-5%,/,-12%,-25%[9.22 µM],-1%[10 µM],/
COCC(=O)N1CCC2(CC1)CN(Cc1ccccc1OC)C2,-1%,/,2%,/,-9%,-11%
O=C(/C=C/c1ccccc1)c1cc(Br)ccc(=O)c1O,7.1µM*,-4,-19%[38.3 µM],?,-92%,20µM*
COc1ccccc1NC=C1C(=O)OC(C)(C)OC1=O,0.35µM*,4,-8%[38.3 µM],8%[9.22 µM],-10%,-15%
Cn1c(=O)c2c(nc(N3CCCCC3)n2CCSc2nc3ccccc3s2)n(C)c1=O,28µM*,3,13%[38.3 µM],22%,-8%,-11%
COc1cc(C)ccc1OCCOc1cc(C)ccc1Cl,?,17,16%[38.3 µM],9%,0%,2.2µM*
COc1ccc(C(C)=O)cc1COC(=O)c1ccc(S(=O)(=O)N(C)C)cc1,7.1µM*,/,8%,-6%,?,/
Oc1ccc(CNc2ccccc2)c2cccnc12,10µM*,-7,-7%[38.3 µM],?,-16%[10 µM],-3%
COc1ccccc1N(CC(=O)N/N=C/c1ccc(OCC(=O)NCc2ccco2)cc1)S(=O)(=O)c1ccc(C)cc1,-10%,-1,34%[38.3 µM],19%[9.22 µM],9%,16µM*
NC(=S)N/N=C/c1ccccc1OCCSc1ccc(Cl)cc1,-6%,/,8%,?,-98%[10 µM],35µM*
O/N=C(\c1ccc(Cl)cc1Cl)c1ncc(C(F)(F)F)cc1Cl,?,3,27%[38.3 µM],26%[9.22 µM],-3%,25µM*
CCOC(=O)c1c(/N=C/C2=C(O)CC(C)(C)CC2=O)sc(C)c1C,7.1µM*,/,-2%,-2%,13%[10 µM],-5%
O=C(NCCc1c[nH]c2ccc(Cl)cc12)c1cccnc1,11%,-1,33%[38.3 µM],-23%,14%,16µM*
CCc1ccccc1NC(=O)CC1NCCNC1=O (stereo not drawn),/,0,/,/,/,/
Cc1ccc(Cl)cc1N1CCN(C(=O)c2cn(C3CCCCC3)c(=O)c3c2c2ccccc2n3C)CC1,/,0,/,/,/,/
O=C(OC(C(=O)NCc1ccc2c(c1)OCO2)c1ccc(Cl)cc1)c1ccco1 (stereo not drawn),14µM*,2,-2%[38.3 µM],-18%,14%,28µM*
Cc1c(NC(=O)c2ccc(-c3ccc(F)cc3)o2)cccc1-c1nc2ncccc2o1,/,-15,/,/,/,/
SMILES,ALDH1A1 block,IMPase inh,IMPase Li cell,HttQ103 aggreg,HTT ATP protect,HPGD block
CCc1ccccc1NC(=O)CN(c1ccccc1OC)S(=O)(=O)c1ccc(C)cc1,/,4,/,/,/,/
O=C(O)c1ccccc1C(c1ccc(O)cc1)c1ccc(O)cc1,28µM*,/,-17%,/,-13%,3%
O=C(O)CSc1ccc2ccccc2n1,-58%,?,7.1µM*,6%,-7%[10 µM],-18%
COc1cc(-c2[nH]ncc2CN2CCCC2c2nonc2C)cc(OC)c1OC (stereo not drawn),3%,/,-1%,0%[9.22 µM],-14%[10 µM],/
CCOc1cc(C)cc2oc(=O)cc(-c3ccccc3)c12,22µM*,11,54%[38.3 µM],-7%,-7%,-12%
CC(CCc1ccccc1)NC(=O)CN1CCOc2ccccc21 (stereo not drawn),/,/,/,/,-4%,/
COc1ccc(-c2cc3nc(-c4ccc(C)cc4)cc(C(F)(F)F)n3n2)cc1,/,-1,/,/,/,/
CC(C)=CCCC1(C)C=Cc2c(c(C)cc3c2[nH]c2ccccc23)O1 (stereo not drawn),10%,/,1%,/,-98%,-8%
COC(=O)c1ccc(C(NC(=O)OCc2ccccc2)/C(F)=C/[C@@H](C)C(=O)NC2CCCCC2)cc1 (stereo partly drawn),-6%,/,-8%,/,-79%,-7%
CCOc1ccc(N2C(=O)C3C4C=CC(CC4)C3C2=O)c([N+](=O)[O-])c1 (stereo not drawn),28µM*,2,5%[38.3 µM],-1%,-18%,-21%
O=c1c(F)cn(C2CCCO2)c(=O)n1Cc1ccc(Cl)cc1 (stereo not drawn),-6%,/,5%,-8%[9.22 µM],-5%[10 µM],/
CCCCCC1OC1C/C=C\C/C=C\C/C=C\CCCC(=O)O (stereo not drawn),-2%,/,0%,/,-36%,-5%
COc1ccc2c(CC(=O)N3CCN(S(=O)(=O)c4cccs4)CC3)coc2c1,2.8µM*,-5,4%[38.3 µM],-13%,29%[10 µM],-5%
Cc1ccc(NC(=O)C2C(c3ccccc3)C2(Cl)Cl)c(C)c1 (stereo not drawn),5%,10,26%[38.3 µM],?,-22%,28µM*
Cc1ccc(OCCCC(=O)Nc2sc3c(c2C(N)=O)CCC(C)C3)cc1 (stereo not drawn),/,-6,/,/,/,/
Brc1ccc(C2Nc3cccc4cccc(c34)N2)o1,4.5µM*,2,10%[38.3 µM],-14%,4%,?
Cc1ccccc1-c1nnc(CN2CCN(c3cccc(C)c3C)CC2)o1,/,8,/,/,/,/
CC(=O)c1cccc(CN2CCN(Cc3ccc(F)cc3)C(CCO)C2)c1 (stereo not drawn),28µM*,/,17%,6%[9.22 µM],20%[10 µM],/
O=C(O)CCc1cc(I)c(O)c(I)c1,4%,/,11%,/,15%,/
CCOC(=O)c1c(NC(=O)CC2SC(N)=NC2=O)sc2c1CCC(C)C2 (stereo not drawn),16µM*,/,11%,?,29%[10 µM],-24%
O=c1cc(-c2cccc(O)c2)oc2ccc(O)cc12,?,/,39%,/,-56%,7.1µM*
